Assay outcomes: PubChem, several laboratories
UBC13 inh: UBC13 polyubiquitin chain formation inhibitors, primary screen, biochemical, TR-FRET, uHTS | Ubiquitin-conjugating enzyme E2 N (Homo sapiens), P61088 | inhibition, % at 20 µM | 0.47% of 330,000 active | AID 485273, 2010; in the data active = inhibition above about 45%, passing the limit was not always enough
Target sequence (P61088 whole entry, looked up): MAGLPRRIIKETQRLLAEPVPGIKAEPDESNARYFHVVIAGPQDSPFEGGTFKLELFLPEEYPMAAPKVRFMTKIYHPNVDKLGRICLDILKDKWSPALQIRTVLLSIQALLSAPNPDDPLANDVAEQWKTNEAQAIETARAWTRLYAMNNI
MEKK3 PB1 HTS: modulators of MEKK3-MEK5 PB1 binding, primary screen, biochemical, wildtype MEKK3, multiplex bead flow cytometry, Alexa488-MEK5. Mitogen-activated protein kinase kinase kinase 3 (Homo sapiens), Q99759. bead-based flow cytometry, Alexa488-MEK5 binding to MEKK3; actives lie on both sides; 0 = blocked by unlabeled MEK5, 100 = vehicle. binding response (% of control), % at 10 µM. 1.4% of 290,000 active;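 active = binding response more than 3 SD above or below the average of its plate-row segment, actives on both sides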;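 also: Alexa488 bead fluorescence after subtracting the streptavidin-only scavenger bead signal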
Target sequence (Q99759 whole entry, looked up): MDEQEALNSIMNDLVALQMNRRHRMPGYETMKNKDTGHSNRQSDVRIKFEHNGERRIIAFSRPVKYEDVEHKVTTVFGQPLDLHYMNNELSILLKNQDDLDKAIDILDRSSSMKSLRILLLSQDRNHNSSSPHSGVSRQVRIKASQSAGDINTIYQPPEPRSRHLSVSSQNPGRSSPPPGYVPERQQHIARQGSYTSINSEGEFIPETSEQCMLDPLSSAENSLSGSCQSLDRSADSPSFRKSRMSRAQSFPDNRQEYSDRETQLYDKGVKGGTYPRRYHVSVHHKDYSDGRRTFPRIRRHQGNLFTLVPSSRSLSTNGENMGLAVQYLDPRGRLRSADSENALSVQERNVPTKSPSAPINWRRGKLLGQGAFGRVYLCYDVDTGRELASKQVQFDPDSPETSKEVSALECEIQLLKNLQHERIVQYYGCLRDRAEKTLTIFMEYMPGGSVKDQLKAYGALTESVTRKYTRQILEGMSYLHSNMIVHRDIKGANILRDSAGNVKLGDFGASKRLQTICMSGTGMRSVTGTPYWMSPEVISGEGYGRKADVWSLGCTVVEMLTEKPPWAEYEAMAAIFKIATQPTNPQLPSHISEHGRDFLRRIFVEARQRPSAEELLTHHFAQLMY
MEKK2mut PB1 HTS: MEK5 binding signal on mutant MEKK2 PB1, primary screen, biochemical, multiplex bead flow cytometry, Alexa488-MEK5. percent response, % at 10 µM. Alexa488-MEK5 binding to MEKK2 mutant. 0.35% of 290,000 active; in the data active = percent response above about 24%, passing the limit was not always enough
MEKK2wt PB1 HTS: modulators of MEK5 binding to wildtype MEKK2, primary screen, biochemical, multiplex bead flow cytometry, Alexa488-MEK5 | Mitogen-activated protein kinase kinase kinase 2 (Homo sapiens), Q9Y2U5 | Alexa488-MEK5 binding to MEKK2 WT; actives lie on both sides | binding response (% of control), % at 10 µM | 1.1% of 290,000 active | AID 1531, 2009; in the data active = binding response below about 67% or above about 130%
MEKK2wt confirm: modulators of MEK5 binding to wildtype MEKK2, confirmation, biochemical, single concentration, multiplex bead flow cytometry; shares compounds with MEKK3 PB1 HTS; Alexa488-MEK5 binding to MEKK2 WT; actives lie on both sides; binding response (% of control), % at 10 µM; 2.4% of 5,900 active; in the data active = binding response below about 16% or above about 210%; inactive = in between
MEKK2mut-MEK5: mutant MEKK2 PB1-MEK5 binding signal retest – biochemical, single concentration, multiplex bead flow cytometry, confirmation | shares compounds with MEKK3 PB1 HTS | Alexa488-MEK5 binding to MEKK2 mutant | percent response, % at 10 µM | 2% of 5,900 active | AID 1893, 2009; in the data active = percent response mostly above about 71%, no sharp cut-off; inactive = mostly below about 38%;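 also: higher means compound restores mutant binding toward wildtype level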
MEKK3-MEK5 inh: MEKK3 wild-type PB1 binding to MEK5, inhibitors, confirmation, biochemical, bead multiplex flow cytometry, single concentration, wildtype | shares compounds with MEKK3 PB1 HTS | Alexa488-MEK5 binding to MEKK3; hits give low values | binding response (% of control), % at 10 µM | 1.8% of 5,900 active;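 active = binding response below 72% of control, or above a set upper limit, though filed actives all read lower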;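 also: lower values mean stronger disruption of MEK5 binding to MEKK3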
Large screens that a line does not name were inactive (follow-up assays come after a bar, where shown); [ ] = remark or other dose. Compounds with a hit are over-represented: about 2.3% of the library has one in this group of screens.

NC(=O)C1CCN(C(=O)C2CCN(C(=O)Nc3ccccc3)CC2)CC1	none (no result: MEKK3 PB1 HTS, MEKK2mut PB1 HTS, MEKK2wt PB1 HTS)
O=C(COC(=O)C1(c2ccc(F)cc2)CCCC1)Nc1ncc(C(F)(F)F)cc1Cl	MEKK3 PB1 HTS 133.0 | MEKK2wt confirm inactive | MEKK2mut-MEK5 inactive | MEKK3-MEK5 inh inactive
Cc1nn(C)cc1-c1csc(N)n1	none
O=C1COc2ccc(C(=O)CSc3nnc(Cc4cccs4)n3-c3ccc(Cl)cc3)cc2N1	MEKK3 PB1 HTS 55[inhibitor] | MEKK2wt confirm inactive | MEKK2mut-MEK5 inactive | MEKK3-MEK5 inh inactive
CCN(CC)CCCCN1c2ccccc2Sc2ccccc21	MEKK2wt PB1 HTS 136 | MEKK2wt confirm inactive | MEKK2mut-MEK5 inactive | MEKK3-MEK5 inh inactive
Cc1oc(-c2cccc(Cl)c2)nc1CN1CCC(C(=O)NC2CC2)CC1	none
N#CN(Cc1ccccc1)Cc1ccccc1	none
Fc1ccccc1OCCCCCCN1CCCC1	MEKK2wt PB1 HTS 141 | MEKK2wt confirm inactive | MEKK2mut-MEK5 inactive | MEKK3-MEK5 inh inactive
CC(C(=O)NC1CCCC1)N1CCN(Cc2ccccc2)CC1 (configuration not stated)	MEKK3 PB1 HTS 140 | MEKK2wt confirm inactive | MEKK2mut-MEK5 inactive | MEKK3-MEK5 inh inactive
C=CCn1c(SCC(=O)Nc2cccc3ccccc23)nnc1-c1cnccn1	none
COc1ccc(C2C3=C(CC(C)(C)CC3=O)Oc3ncn(Cc4ccco4)c(=N)c32)cc1 (configuration not stated)	MEKK3 PB1 HTS 2.0[inhibitor], MEKK2wt PB1 HTS -1.0[inhibitor] | MEKK2wt confirm inactive | MEKK2mut-MEK5 inactive | MEKK3-MEK5 inh inactive
COc1cc(NC(=S)NCc2ccc(S(N)(=O)=O)cc2)c(OC)cc1Cl	MEKK3 PB1 HTS 59[inhibitor] | MEKK2wt confirm inactive | MEKK2mut-MEK5 inactive | MEKK3-MEK5 inh inactive
N#C/C(=C\c1cn(Cc2ccc(F)cc2)c2ccccc12)C(=O)NCc1ccco1	MEKK3 PB1 HTS 129 | MEKK2wt confirm inactive | MEKK2mut-MEK5 inactive | MEKK3-MEK5 inh inactive
Cc1cc(N2CCN(c3ccccc3)CC2)nc2ccccc12	none
CCOc1ccccc1N1CCN(C(=O)c2cn(CC3CCCCC3)nn2)CC1	none
Cc1cc(-c2ccccc2)nc(=O)[nH]1	MEKK3 PB1 HTS 130 | MEKK2wt confirm inactive | MEKK2mut-MEK5 inactive | MEKK3-MEK5 inh inactive
CCOc1ccc(NC(=O)CCC(=O)NNS(=O)(=O)c2ccccc2[N+](=O)[O-])cc1	none
Cc1nn(C)c(Cl)c1S(=O)(=O)N1CCC(CO)(CCc2ccccc2)CC1	none
O=C(CC1C(=O)NCCN1CC(c1ccccc1)c1ccccc1)NC1CC1 (configuration not stated)	none
Cc1ccc(-c2csc(N(CCCN(C)C)C(=O)c3ccco3)n2)cc1	MEKK2wt PB1 HTS 202.0 | MEKK2wt confirm inactive | MEKK2mut-MEK5 inactive | MEKK3-MEK5 inh inactive
COc1ccc(-c2csc(N(CCCN(C)C)C(=O)c3ccc(C)cc3)n2)cc1	none
CN1CCN(c2ncccc2S(=O)(=O)N2CCCCC2)CC1	MEKK3 PB1 HTS 1.0[inhibitor], MEKK2wt PB1 HTS 1.0[inhibitor] | MEKK2wt confirm inactive | MEKK2mut-MEK5 inactive | MEKK3-MEK5 inh inactive
Cc1nc2ccccc2c(=O)n1NC(=O)c1ccc(C(C)(C)C)cc1	none
COc1cc(N2CCCC2)c(OC)cc1/C=C(/C#N)c1ccc(F)cc1	MEKK2wt PB1 HTS 53.0[inhibitor] | MEKK2wt confirm inactive | MEKK2mut-MEK5 inactive | MEKK3-MEK5 inh inactive
C=CCOc1ccc(C2N3CC4(CC)CN2CC(CC)(C3)C4=O)cc1 (configuration not stated)	MEKK3 PB1 HTS 82[inhibitor] | MEKK2wt confirm inactive | MEKK2mut-MEK5 inactive | MEKK3-MEK5 inh inactive
O=C1COc2ccc(C(=O)CSc3nc4ccccc4c(=O)n3-c3ccc(Cl)c(Cl)c3)cc2N1	MEKK3 PB1 HTS 136 | MEKK2wt confirm inactive | MEKK2mut-MEK5 inactive | MEKK3-MEK5 inh inactive
O=C(O)C(c1ccccc1)N1C(=O)/C(=C\c2ccc(-c3ccc(Br)cc3)o2)SC1=S (configuration not stated)	MEKK2wt PB1 HTS 65.0[inhibitor] | MEKK2wt confirm inactive | MEKK2mut-MEK5 inactive | MEKK3-MEK5 inh inactive
CN(C)S(=O)(=O)N(CCN1CCOCC1)Cc1ccccc1F	MEKK2mut PB1 HTS 24 | MEKK2wt confirm inactive | MEKK2mut-MEK5 inactive | MEKK3-MEK5 inh inactive
O=C(O)c1ccc(-c2nnc(-c3ccc([N+](=O)[O-])cc3)o2)cc1	MEKK2mut PB1 HTS 26 | MEKK2wt confirm inactive | MEKK2mut-MEK5 inactive | MEKK3-MEK5 inh inactive
CC1(C)Cc2c(ccc3ccccc23)-c2nnc(-c3cccnc3)n21	MEKK3 PB1 HTS 0.0[inhibitor], MEKK2wt PB1 HTS -8.0[inhibitor] | MEKK2wt confirm inactive | MEKK2mut-MEK5 inactive | MEKK3-MEK5 inh inactive
COc1cccc(C(=O)Nc2cc(NC(=O)c3cccs3)ccc2C)c1OC	MEKK2mut PB1 HTS 24.0 | MEKK2wt confirm inactive | MEKK2mut-MEK5 inactive | MEKK3-MEK5 inh inactive
COc1ccc(/C=C/C(=O)NCC(=O)N/N=C/c2cc(Br)ccc2OC)cc1	MEKK2mut PB1 HTS 91.0 | MEKK2wt confirm inactive | MEKK2mut-MEK5 inactive | MEKK3-MEK5 inh inactive
CN(CC(=O)NCc1ccccn1)S(=O)(=O)c1ccccc1	none
COc1cc(OC)c2c(-c3ccccc3)cc(=O)oc2c1C(CCN1CCCC(C)C1)c1ccc(N(C)C)cc1 (configuration not stated)	MEKK2mut PB1 HTS 41, MEKK2wt PB1 HTS 222 | MEKK2wt confirm inactive | MEKK2mut-MEK5 inactive | MEKK3-MEK5 inh inactive
CCOC(=O)c1cc(C)n(-c2c(C)n(C)n(-c3ccccc3)c2=O)c1C	none
Fc1ccccc1NC(=S)N1CCN(Cc2ccccc2)CC1	MEKK3 PB1 HTS 139 | MEKK2wt confirm inactive | MEKK2mut-MEK5 inactive | MEKK3-MEK5 inh inactive
CCOc1ccc(NC(=O)CSc2nnc(C3CC3)n2C)cc1	none
CCC(C)(C)NC(=O)C(c1cccc(OC)c1OC)N(C(=O)CCC(=O)Nc1cc(C)on1)C(C)C (configuration not stated)	none
CC1CCC(NC(=O)COC(=O)c2cccnc2Cl)CC1 (configuration not stated)	none (no result: MEKK3 PB1 HTS, MEKK2mut PB1 HTS, MEKK2wt PB1 HTS)
O=C(NCCc1ccccc1)C(=S)N1CCCCC1	none
Cc1ccc(-n2c(C)nn(CC3CC3)c2=O)cc1	none
COC1CCCN(C(=O)c2ccc(OC3CCN(S(=O)(=O)N(C)C)CC3)cc2)C1 (configuration not stated)	none
